# Source: PubChem BioAssay
# L3MBTL1 inh – qHTS Assay for the Inhibitors of L3MBTL1; Lethal(3)malignant brain tumor-like protein 1 (Homo sapiens), Q9Y468; AlphaScreen L3MBTL1–H3K9me1 peptide binding; Potency, µM (top dose mostly 57.1 µM), without a hit: at the highest dose activity, negative = inhibition, usual class: inhibitors; hit rate 0.66% among 230,000; AID 485360, 2010; further: on the % scale 0 is the no-effect control and ±100 the full control effect; nearly all actives have a fitted effect of over 60% in size
#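 AlphaScreen assay: L3MBTL1 (50 nM final) was preincubated 30 min at room temperature with biotinylated H3(1-15)K9me1 peptide (75 nM final), then 30 min with library compounds; streptavidin donor and nickel chelate acceptor beads (10 ug/mL final) added, 30 min dark.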
# BAZ2B block – qHTS Assay for Inhibitors of BAZ2B; Bromodomain adjacent to zinc finger domain protein 2B (Homo sapiens), Q9UIF8; AlphaScreen BAZ2B-H3K14Ac peptide displacement; Potency, µM (highest dose often 114 µM), inactives show top-dose activity change, negative = inhibition, actives largely listed as inhibitors; hit rate 4.4% among 360,000; AID 504333, 2011; further: on the % scale 0 is the no-effect control and ±100 the full control effect; nearly all actives have a fitted effect of over 60% in size
#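 Inhibition is scored as reduced AlphaScreen emission. The BAZ2B/b-H3(5-23)K14Ac complex (50 nM each) in PBS pH 7.4, 0.01% Tween-20 meets compound (up to 110 uM) for 30 min at RT before bead addition.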
# HP1b chromo inh – HTS for Inhibitors of HP1-beta Chromodomain Interactions with Methylated Histone Tails; AlphaScreen HP1-beta / biotin-H3K9me3 peptide binding; Potency, µM (highest dose often 114 µM), for the others: at the top dose activity change, negative = inhibition, most hits filed as inhibitors; hit rate 0.56% among 390,000; AID 540317, 2011; further: nearly all actives have a fitted effect of over 70% in size
#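 Compound inhibition of the preformed complex between 50 nM HP1-beta and 50 nM biotinylated H3K9me3 peptide was read by AlphaScreen. Buffer was PBS pH 7.4 with 0.01% Tween-20. Incubations ran 30 min at room temperature, with 10 ug/mL donor/acceptor beads.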
# JMJD2A Tudor inh – qHTS Assay for Inhibitors of JMJD2A-Tudor Domain | Lysine-specific demethylase 4A (Homo sapiens), O75164 | AlphaScreen JMJD2A-Tudor / H3K4me3 peptide binding | Potency, µM (titrated, usually from 114 µM), inactives show top-dose activity change, negative = inhibition, most hits filed as inhibitors | hit rate 4.4% among 390,000 | AID 504339, 2011; further: on the % scale 0 is the no-effect control and ±100 the full control effect; nearly all actives have a fitted effect of over 50% in size
# G9a inh – qHTS Assay for Inhibitors of Histone Lysine Methyltransferase G9a. Histone-lysine N-methyltransferase EHMT2 (Homo sapiens), Q96KQ7. G9a H3K9 monomethylation, AlphaScreen, 2 h. Potency, µM (doses to about 102 µM), inactives show at the highest dose activity, negative = inhibition, hits mostly inhibitors. hit rate 8.8% among 350,000; further: on the % scale 0 is the no-effect control and ±100 the full control effect; nearly all actives have a fitted effect of over 75% in size
#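 Readings reflect AlphaScreen signal from monomethyl-H3K9 antibody detection. HMT at 20 nM; substrate b-H3K9 500 nM; cofactor SAM 20 uM; 2 h RT reaction; compounds tested as titrations in qHTS with 15 min preincubation.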
# An asterisk follows results filed as active; ? = inconclusive; . = no result shown; [ ] = remark or other dose. Hits are enriched below; roughly 11% of the tested compounds scored in any of these assays. The call rests on the fitted dose curve; in most records, active means well fitted inhibition curve with a large enough effect; inconclusive means small, poorly fitted or top-dose-only effect; inactive means no such curve, though single readings can be large or run the other way. Potency means the concentration at half of the fitted maximal effect.
SMILES,L3MBTL1 inh,BAZ2B block,HP1b chromo inh,JMJD2A Tudor inh,G9a inh
CCN1CCN(Cc2cc(Br)ccc2O)CC1,.,?,11%,-7%,?
O=C1NC(=O)C2(Cc3ccccc3N3CCCC32)C(=O)N1c1ccccc1 (stereo unspecified),-6%,13%,50%,-16%,28µM*
CCOC(=O)c1ccc(-n2c(N)c(C(=O)NCC3CCCO3)sc2=S)cc1 (stereo unspecified),-9%,?,14µM*,?,10µM*
O=C(Cc1ccccc1)N1CCN(Cc2cccnc2)CC1,.,32µM*,-45%,4.5µM*,6.3µM*
Cc1nn(-c2ccccc2)c2c1C(c1ccc(F)cc1F)C(C#N)=C(N)O2 (stereo unspecified),-4%,?,0%,-36%,-31%[59 µM]
c1cnc(N2CC[C@@]3(CCCNC3)C2)nc1,.,.,.,.,-21%[12.7 µM]
CC1(C)CC(=O)C=C(NCCN2CCN(C(=O)Cc3ccc(Cl)cc3)CC2)C1,-14%,6%,20%,-3%,71µM*
Nc1nonc1-n1nnc(C(=O)N/N=C/c2ccc3c(c2)OCO3)c1CSc1ccccc1,.,-6%[57.1 µM],52%,1%,41%
CCN1C[C@]2(COC)CC[C@H](O)[C@@]34[C@@H]5C[C@H]6[C@@H](OC)[C@H]5[C@](O)(C[C@@H]6OC)[C@@](O)([C@@H](OC)[C@H]23)[C@@H]14,.,.,.,.,22%[21.5 µM]
CO/C1=C\C(C)=C\[C@@H](C)[C@@H](O)[C@H](C)C/C(C)=C/C=C/[C@H](OC)[C@H]([C@@H](C)[C@@H](O)[C@H](C)[C@H]2C[C@@H](O)[C@H](C)[C@@H](C(C)C)O2)OC1=O,.,.,.,.,26%[59 µM]
NC1CCCCC1N=Cc1c(O)n(Cc2ccc(F)cc2)c(=O)[nH]c1=O (stereo unspecified),-6%,?,17%,-17%,0.89µM*
CCN(CC)c1ccc(N=Cc2c(O)n(CCc3ccc(OC)c(OC)c3)c(=O)[nH]c2=O)cc1,-15%,-3%,4%,-29%,7.1µM*
CCC1CO/C(=C(\C(Cl)=C(Cl)Cl)[N+](=O)[O-])N1Cc1ccc(Cl)nc1 (stereo unspecified),.,79µM*,20%,-28%,?
COc1cc(OC)c2c(c1)OC(c1ccc(OC)c(OC)c1)C(O)C2 (stereo unspecified),.,.,.,.,-24%[2.33 µM]
Cc1ccc(C2N(c3cc(C)on3)C(=O)C3CCCN32)cc1 (stereo unspecified),6%,-35%,25%,-31%[57.1 µM],35µM*
Cc1cc(O)c2c(c1)C(=O)c1cc(O)cc(O)c1C2=O,.,.,?,45µM*,1.7µM*
CC1(C)CC2CC(C)(CN2S(=O)(=O)c2cccc(C(=O)OCC(=O)NC(N)=O)c2)C1 (stereo unspecified),2%,-4%,68%,-6%,0%[0.501 µM]
Oc1ccc(C[C@H]2NCCc3cc(O)c(O)cc32)cc1O,.,-19%,79µM*,40µM*,?
COc1ccccc1N1CCN(Cc2ccccc2)CC1,-1%[2.29 µM],35µM*,?,20µM*,7%[0.501 µM]
CC1=C2CCC3C4CCC(=O)[C@@]4(C)CCC3[C@]2(C)CCC1=O (stereo partly specified),.,.,.,.,-35%[2.33 µM]
CNC(C)[C@@H](O)c1ccc(O)cc1 (stereo partly specified),.,.,.,.,-10%[12.7 µM]
Fc1ccc2c(c1)nnn2C1CCN(Cc2nnnn2CCc2ccccc2)CC1,-2%,?,27%,-22%,50µM*
C/C(=N\Nc1ccccc1)c1c(O)[nH]c(=O)[nH]c1=O,.,-6%,38%,-6%,.
O=C(Nc1ccc2c(c1)OCCO2)c1cccn(Cc2cccc(F)c2)c1=O,.,-17%,-13%,-28%,7%[59 µM]
CC(CNC(=O)c1ccc(CSc2nc3ccncc3n2Cc2ccc(F)cc2)cc1)c1ccccc1 (stereo unspecified),.,-8%,31%,-23%,?
SMILES,L3MBTL1 inh,BAZ2B block,HP1b chromo inh,JMJD2A Tudor inh,G9a inh
CCOC(OCC)P(=O)(O)CCCN,.,.,.,.,35%[59 µM]
Cc1cc(OCC(=O)N[C@H](C(=O)O)c2ccccc2)c2c3c(c(=O)oc2c1)CCC3,4%,-3%,-6%,?,79µM*
Cc1cccc(N2CCN(Cc3ccc4c(c3)OCO4)CC2)c1C,-6%,50µM*,?,28µM*,7.9µM*
CCN1C(=O)N(CC)C(=O)C2(Cc3ccccc3N3CCN(c4ccccc4)CC32)C1=O (stereo unspecified),-12%,?,42%,-22%,2µM*
C(=C\c1ccccc1)/CN1CCN(Cc2ccc3c(c2)OCCO3)CC1,-24%[11.4 µM],?,.,.,-49%[59 µM]
OCCN(Cc1ccccc1)Cc1cccc(F)c1,-4%[11.4 µM],45µM*,?,7.1µM*,7.1µM*
CC(C)Cn1c(-c2cccc(S(=O)(=O)N3CCOCC3)c2)n[nH]c1=S,2%,.,12%,7.1µM*,.
O=C1CC(N2CCC(n3c(=O)[nH]c4ccccc43)CC2)C(=O)N1c1ccc(F)cc1 (stereo unspecified),8%,3%,28%,-10%[11.4 µM],?
CN1CC[C@@]2(C)c3cc(OC(=O)Nc4ccccc4)ccc3N(C)[C@@H]12,.,.,.,.,16µM*
Cc1c(C(c2ccccc2Cl)c2c(O)c3ccccc3oc2=O)c(=O)n(-c2ccccc2)n1C (stereo unspecified),-4%,1%,29%,5%,14%
COc1ccc2c(c[n+](C)c3c4cc5c(cc4ccc23)OCO5)c1OC,.,.,.,.,17µM*
O=C(O)c1cn(Cc2ccccc2)nc1-c1ccccc1,4%,-17%,33%,-10%,6%
